According to PubChem BioAssay (NCATS):
Inconclusive results are not listed. Activity calls are given as the source filed them. Calls come from the whole dose curve; as a rule, active = well fitted inhibition curve with a large enough effect; inconclusive = small, poorly fitted or top-dose-only effect; inactive = flat fitted curve, though single readings scatter.

Columns and labels:
Experiment in all cases: qHTS profiling for inhibitors of Plasmodium falciparum proliferation (AID 504749); note: nearly all actives have a fitted effect of over 60% in size
CP252 = details: P. falciparum in erythrocytes, SYBR Green DNA, 72 h; series mostly up to 12.8 µM
Procedure, shortened: (§1)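 Three-day growth assay of blood-stage parasites in erythrocytes (0.3% parasitemia, 2.5% hematocrit) at 37 C, 5% CO2, quantified by SYBR Green DNA staining after overnight detergent lysis.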

CP256 = details: P. falciparum in erythrocytes, SYBR Green DNA, 72 h; series mostly up to 28.7 µM
Procedure, shortened: as §1

CP260 = details: P. falciparum in erythrocytes, SYBR Green DNA, 72 h; series mostly up to 28.7 µM
Procedure, shortened: as §1

CP265 = details: P. falciparum in erythrocytes, SYBR Green DNA, 72 h; series mostly up to 12.8 µM
Procedure, shortened: as §1

CP266 = details: P. falciparum in erythrocytes, SYBR Green DNA, 72 h; series mostly up to 12.8 µM
Procedure, shortened: as §1

CP268 = details: P. falciparum in erythrocytes, SYBR Green DNA, 72 h; series mostly up to 28.7 µM
Procedure, shortened: as §1

CP269 = details: P. falciparum in erythrocytes, SYBR Green DNA, 72 h; series mostly up to 28.7 µM
Procedure, shortened: as §1

CP286 = details: P. falciparum in erythrocytes, SYBR Green DNA, 72 h; series mostly up to 28.7 µM
Procedure, shortened: as §1

CP291 = details: P. falciparum in erythrocytes, SYBR Green DNA, 72 h; series mostly up to 28.7 µM
Procedure, shortened: as §1

CP297 = details: P. falciparum in erythrocytes, SYBR Green DNA, 72 h; series mostly up to 28.7 µM
Procedure, shortened: as §1

CP305 = details: P. falciparum in erythrocytes, SYBR Green DNA, 72 h; series mostly up to 28.7 µM
Procedure, shortened: as §1

CP315 = details: P. falciparum in erythrocytes, SYBR Green DNA, 72 h; series mostly up to 28.7 µM
Procedure, shortened: as §1

CP325 = details: P. falciparum in erythrocytes, SYBR Green DNA, 72 h; series mostly up to 28.7 µM
Procedure, shortened: as §1

CP329 = details: P. falciparum in erythrocytes, SYBR Green DNA, 72 h; series mostly up to 28.7 µM
Procedure, shortened: as §1

DIV14 = details: P. falciparum in erythrocytes, SYBR Green DNA, 72 h; series mostly up to 28.7 µM
Procedure, shortened: as §1

DIV17 = details: P. falciparum in erythrocytes, SYBR Green DNA, 72 h; series mostly up to 28.7 µM
Procedure, shortened: as §1

DIV30 = details: P. falciparum in erythrocytes, SYBR Green DNA, 72 h; series mostly up to 28.7 µM
Procedure, shortened: as §1

Dd2 = details: P. falciparum in erythrocytes, SYBR Green DNA, 72 h; series mostly up to 28.7 µM
Procedure, shortened: as §1

ECU = details: P. falciparum in erythrocytes, SYBR Green DNA, 72 h; series mostly up to 28.7 µM
Procedure, shortened: as §1

FAB9 = details: P. falciparum in erythrocytes, SYBR Green DNA, 72 h; series mostly up to 28.7 µM
Procedure, shortened: as §1

GB4 = details: P. falciparum in erythrocytes, SYBR Green DNA, 72 h; series mostly up to 28.7 µM
Procedure, shortened: as §1

HB3 = details: P. falciparum in erythrocytes, SYBR Green DNA, 72 h; series mostly up to 28.7 µM
Procedure, shortened: as §1

ICS = details: P. falciparum in erythrocytes, SYBR Green DNA, 72 h; series mostly up to 28.7 µM
Procedure, shortened: as §1

N140 = details: P. falciparum in erythrocytes, SYBR Green DNA, 72 h; series mostly up to 28.7 µM
Procedure, shortened: as §1

P93_24 = details: P. falciparum in erythrocytes, SYBR Green DNA, 72 h; series mostly up to 28.7 µM
Procedure, shortened: as §1

P94_40 = details: P. falciparum in erythrocytes, SYBR Green DNA, 72 h; series mostly up to 28.7 µM
Procedure, shortened: as §1

PAD = details: P. falciparum in erythrocytes, SYBR Green DNA, 72 h; series mostly up to 28.7 µM
Procedure, shortened: as §1

PC15 = details: P. falciparum in erythrocytes, SYBR Green DNA, 72 h; series mostly up to 28.7 µM
Procedure, shortened: as §1

PC26 = details: P. falciparum in erythrocytes, SYBR Green DNA, 72 h; series mostly up to 28.7 µM
Procedure, shortened: as §1

PC49 = details: P. falciparum in erythrocytes, SYBR Green DNA, 72 h; series mostly up to 28.7 µM
Procedure, shortened: as §1

SC27B = details: P. falciparum in erythrocytes, SYBR Green DNA, 72 h; series mostly up to 28.7 µM
Procedure, shortened: as §1

TAB109 = details: P. falciparum in erythrocytes, SYBR Green DNA, 72 h; series mostly up to 12.8 µM
Procedure, shortened: as §1

TAB113 = details: P. falciparum in erythrocytes, SYBR Green DNA, 72 h; series mostly up to 28.7 µM
Procedure, shortened: as §1

TAB165 = details: P. falciparum in erythrocytes, SYBR Green DNA, 72 h; series mostly up to 28.7 µM
Procedure, shortened: as §1

W2 = details: P. falciparum in erythrocytes, SYBR Green DNA, 72 h; series mostly up to 12.8 µM
Procedure, shortened: as §1

Measured: Potency
Potency is the fitted concentration of half-maximal effect.

CO[C@@H](COC(N)=O)C1=C(N2CC2)C(=O)C(C)=C(N2CC2)C1=O
active: CP252 794 nM | CP256 1410 nM | CP260 1000 nM | CP265 708 nM | CP266 3790 nM | CP268 3010 nM | CP269 953 nM | CP286 1120 nM | CP291 1350 nM | CP297 1690 nM | CP305 1900 nM | CP315 3380 nM | CP325 3010 nM | CP329 1510 nM | DIV14 1510 nM | DIV17 1900 nM | DIV30 3010 nM | Dd2 891 nM | ECU 2000 nM | FAB9 7940 nM | GB4 1510 nM | HB3 2000 nM | ICS 1000 nM | N140 1260 nM | P93_24 1120 nM | P94_40 1120 nM | PAD 1260 nM | PC15 2820 nM | PC26 1900 nM | SC27B 1260 nM | TAB109 1120 nM | TAB113 1260 nM | TAB165 708 nM | W2 301 nM
inactive: PC49
